Our source for the Potency and activity change, negative = cytotoxicity values is PubChem BioAssay (Tox21).

Inconclusive results are not listed. Entries that show only a call come without a potency. Values without a mark were called inactive. Calls of active or inactive are those of the source. The call rests on the fitted dose curve; in most records, active means well fitted cell-killing curve with a large enough effect in the repeat runs; inconclusive means weak or mixed curves, or effect the other way; inactive means flat fitted curve, though single readings scatter.
Potency means the concentration at half of the fitted maximal effect.

The nature of the experiment: Caspase-3/7 induction in HepG2 cells by small molecules, qHTS cell viability counter screen (AID 1346981). Further: nearly all actives have a fitted effect of over 30% in size. The note with it: CellTiter-Fluor fluorescence, 17 h; series mostly up to 92.4 µM. An excerpt: U.S. Tox21 Program National Center for Advancing Translational Sciences [NCATS] NIH Chemical Genomics Center [NCGC] U.S. Environmental Protection Agency [EPA] National Institutes of Environmental Health Sciences [NIEHS] National Toxicology Program [NTP] U.S. Food and Drug Administration [FDA] Tox21 Assay Overview: Apoptosis is a process of programmed cell death and plays a central role in the development of multicellular organisms. It is a highly regulated process and induces cell death by activating caspases, which are the members of cysteine aspartic acid-specific protease (caspase) family. Caspases involved in apoptosis are classified by their mechanism of action as initiator caspases (caspase-2, -8, -9 and -10) and executioner caspases (caspase-3, -6, and -7). Inhibition of apoptosis results in number of cancers, autoimmune diseases, inflammatory diseases and viral infection. To identify small molecule compounds that induce apoptosis, a homogeneous, luminescent Caspase-Glo 3/7 assay was used. Wild type HepG2 cells were used to screen Tox21 libraries for identifying caspase-3/7 activity inducers. Also cytotoxicity of the compounds was tested in parallel by measuring the cell viability using CellTiter-Fluor assay system in the same wells.
Tox21 Assay Protocol Summary: HepG2 cells were dispensed at 2,000 per well in 5uL of culture medium into white solid bottom 1536-well plates (Corning Life Sciences, Corning, NY) using a Multidrop Combi (Thermo Scientific, Waltham, MA) dispenser. The assay plates were incubated at 37 C and 5% CO2 for 5hr, and then 23nL of compounds dissolved in DMSO and positive control were transferred using a Pintool station ([…], San Diego, CA). The assay plates were incubated at 37C and 5% CO2 for 17hr. For cytotoxicity read, after 16hr incubation at 37C, 1uL CellTiter-Fluor reagent (Promega Corporation, Madison, WI) was added to each well of the assay plates using Flying Reagent Dispenser (FRD, Aurora Discovery, San Diego, CA). After 1hr incubation at 37C and 5% CO2, the fluorescence signal was quantified using a ViewLux plate reader (PerkinElmer, Shelton, CT).
Background: Quantitative high-throughput screening tests each substance at several concentrations.
As for `CC(=O)Oc1ccc(C2(c3ccc(OC(C)=O)cc3)Oc3ccccc3NC2=O)cc1`, the Potency result is “inactive”.
Same read-out and setting: the value for `O=C(O)c1cccc(Cl)n1` was “inactive”; that for `Oc1cc2ccccc2cc1O` was “inactive”.
On the same count and under the same terms, under `C=CC(=O)OCCOCC(CC)(COCCOC(=O)C=C)COCCOC(=O)C=C` stands 63.7 µM (active); under `CCCCCCCCCCCCOC(=O)c1cc(O)c(O)c(O)c1`, 60.9 µM (active).
The same measure, in the same setting: the value for `COC(=O)CC(C)CCC=C(C)C` (stereo not given) was “inactive”.
With `CCCCCCCCCCCCCCCCCO`, the activity change, negative = cytotoxicity is 9.49% [at 19 µM].
Regarding `Cc1cccc(C)n1`, the Potency entry was “inactive”.
On the same count and under the same terms, under `CCCCCCCCCCCCCCCC` stands “inactive”; under `CCNc1nc(NC(C)CC)nc(OC)n1` (stereo not given), “inactive”.
Same read-out and setting: the value for `C[Si](C)(C)Cl` was “inactive”.
The same measure, in the same setting: the value for `CCOC(=O)[C@@](C)(N)Cc1ccc(O)c(O)c1` was “inactive”; that for `CC1CCCCN1CCCOC(=O)c1ccc(OC2CCCCC2)cc1` (stereo not given) was “inactive”.
`CCO[Si](C)(C)OCC`: the Potency entry is “inactive”.
In the case of `Oc1c(Br)cc(Br)c2cccnc12`, the Potency entry is “inactive”.
Consider `OCCN1CN(CCO)CN(CCO)C1`, for which the Potency result was “inactive”.
For `CCOCOCC`, the Potency result was “inactive”.
Same read-out and setting: under `CO[Si](CCCNCCNCCN)(OC)OC` stands “inactive”; under `CCCSS/C(CCO)=C(\C)N(C=O)Cc1cnc(C)nc1N`, “inactive”; under `NCCCCCCNCCCCCCN`, “inactive”.
Same read-out and setting: the value for `CCCCCCCC(=O)OCC` was “inactive”; that for `Cc1cc(Nc2ccc(O)cc2)ccc1N` was 48.3 µM (active); that for `c1ccc(Sc2ccccc2)cc1` was “inactive”.
The same measure, in the same setting: the value for `C=CCCCCCCC=C` was “inactive”.
Take `CCCN(CCc1cccs1)[C@H]1CCc2c(O)cccc2C1`: the Potency entry is “inactive”.
On the same count and under the same terms, under `CCCOc1sc(C(=O)N2CCC(c3cc(CN)ccc3F)CC2)c(C)c1Br` stands 49.9 µM (active); under `CCC1(c2cnc[nH]2)Cc2ccccc2C1`, “inactive”.
On the same count and under the same terms, the value for `CCOC(=O)CC(C)O` (stereo not given) was “inactive”.
Still for that read-out and setting: under `C[Si](C)O[Si](C)C` stands “inactive”.
With `O=C1c2c(O)ccc([N+](=O)[O-])c2C(=O)c2c([N+](=O)[O-])ccc(O)c21`, the Potency is 24.1 µM (active).
The same measure, in the same setting: under `Oc1ccc(-c2ccccc2)c(Cl)c1` stands “inactive”; under `O=C(NO)c1ccccc1`, “inactive”; under `CCOC(=O)COc1ccc(C)cc1`, “inactive”.
On to `CCC(=O)CC(C)CC` (stereo not given), for which the activity change, negative = cytotoxicity was 6.32% [at 0.349 µM].
Regarding `CC(=O)c1ccccc1N`, the Potency entry was “inactive”.
The same measure, in the same setting: the value for `CCc1cccc(CC)c1NC(=O)C(=O)O` was “inactive”.
Turning to `CCc1c(C(=O)O)c(=O)cnn1-c1ccc(Cl)cc1`, the Potency result is “inactive”.
The same measure, in the same setting: the value for `CCCC(=O)OCC(COC(=O)CCC)OC(=O)CCC` was “inactive”; that for `CCC1CCCCC1` was “inactive”.
`O=S(=O)(O)c1cc(S(=O)(=O)O)c2ccc3c(S(=O)(=O)O)cc(S(=O)(=O)O)c4ccc1c2c43`: the activity change, negative = cytotoxicity was 6.28% [at 19 µM].
